{"source": "PubChem BioAssay AID1159580", "about": "(chemical genetic matrix, 2015)", "assay": "chemical genetic growth profiling, strain panel (AID 1159580);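 further: tested at 20 µM; growth read once vehicle control cultures reached saturation at 30 °C; 1 = growth at the plate median or of vehicle wells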", "conditions": "S. cerevisiae deletion strains, growth OD", "key": {"[1]": {"conditions": "locus YDL101C, strain DUN1, stronger effect = lower value"}, "[2]": {"conditions": "locus YHR030C, strain SLT2, stronger effect = lower value"}}, "note": "The whole screen tested about 5,500 compounds, of which about 2,000 (36%) were called active. Another 18% or so got no clear call; they are omitted. This is one part of the list. A number with no mark means an inactive call. No stated cut-off is given here; in the data, active means normalized growth mostly below about 0.91 (no sharp cut-off); inconclusive means no clear call, values can overlap the other calls; inactive means mostly above about 0.92.", "data": [{"smiles": "Cc1onc(-c2c(Cl)cccc2Cl)c1C(=O)OCC(F)(F)F", "values": [{"measurement": "normalized growth", "setting": "locus YAL013W, strain DEP1, stronger effect = lower value", "value": 1.01}, {"measurement": "normalized growth", "setting": "locus YBR229C, strain ROT2, stronger effect = lower value", "value": 1.01}, {"measurement": "normalized growth", "setting": "locus YCL061C, strain MRC1, stronger effect = lower value", "value": 1.02}, {"measurement": "normalized growth", "setting": "[1]", "value": 0.984}, {"measurement": "normalized growth", "setting": "locus YDR150W, strain NUM1, stronger effect = lower value", "value": 0.982}, {"measurement": "normalized growth", "setting": "locus YEL061C, strain CIN8, stronger effect = lower value", "value": 1}, {"measurement": "normalized growth", "setting": "locus YGR078C, strain PAC10, stronger effect = lower value", "value": 0.99}, {"measurement": "normalized growth", "setting": "[2]", "value": 1.05}, {"measurement": "normalized growth", "setting": "locus YHR087W, strain rtc3, stronger effect = lower value", "value": 0.986}, {"measurement": "normalized growth", "setting": "locus YJR043C, strain POL32, stronger effect = lower value", "value": 0.99}, {"measurement": "normalized growth", "setting": "locus YJR075W, strain HOC1, stronger effect = lower value", "value": 1}, {"measurement": "normalized growth", "setting": "locus YKL190W, strain CNB1, stronger effect = lower value", "value": 1}, {"measurement": "normalized growth", "setting": "locus YLR039C, strain RIC1, stronger effect = lower value", "value": 0.955}, {"measurement": "normalized growth", "setting": "locus YLR058C, strain SHM2 (second series), stronger effect = lower value", "value": 1.01}, {"measurement": "normalized growth", "setting": "locus YLR085C, strain ARP6, stronger effect = lower value", "value": 0.971}, {"measurement": "normalized growth", "setting": "locus YLR262C, strain YPT6, stronger effect = lower value", "value": 0.942}, {"measurement": "normalized growth", "setting": "locus YML094W, strain GIM5, stronger effect = lower value", "value": 1.01}, {"measurement": "normalized growth", "setting": "locus YMR219W, strain ESC1, stronger effect = lower value", "value": 0.997}, {"measurement": "normalized growth", "setting": "locus YMR263W, strain SAP30, stronger effect = lower value", "value": 1}, {"measurement": "normalized growth", "setting": "locus YNL153C, strain GIM3, stronger effect = lower value", "value": 1.02}, {"measurement": "normalized growth", "setting": "locus YNL298W, strain CLA4 (second series), stronger effect = lower value", "value": 1.02}, {"measurement": "normalized growth", "setting": "locus YNL322C, strain KRE1, stronger effect = lower value", "value": 1}, {"measurement": "normalized growth", "setting": "locus YNR030W, strain Alg12, stronger effect = lower value", "value": 0.985}, {"measurement": "normalized growth", "setting": "locus YPL055C, strain LGE1, stronger effect = lower value", "value": 1.01}, {"measurement": "normalized growth", "setting": "locus YPL241C, strain CIN2, stronger effect = lower value", "value": 1.04}, {"measurement": "normalized growth", "setting": "locus YPR135W, strain CTF4, stronger effect = lower value", "value": 0.989}]}, {"smiles": "CCCCCCCCCCCC(=O)NOC(=O)c1c(-c2c(Cl)cccc2Cl)noc1C", "values": [{"measurement": "normalized growth", "setting": "locus YAR019C, strain CDC15, stronger effect = lower value", "value": 0.984}, {"measurement": "normalized growth", "setting": "locus YBL105C, strain PKC1, stronger effect = lower value", "value": 0.986}, {"measurement": "normalized growth", "setting": "locus YBR135W, strain CKS1, stronger effect = lower value", "value": 0.984}, {"measurement": "normalized growth", "setting": "locus YBR136W, strain MEC1, stronger effect = lower value", "value": 0.985}, {"measurement": "normalized growth", "setting": "locus YBR160W, strain CDC28, stronger effect = lower value", "value": 0.998}, {"measurement": "normalized growth", "setting": "locus YDL017W, strain CDC7, stronger effect = lower value", "value": 0.986}, {"measurement": "normalized growth", "setting": "locus YDL028C, strain MPS1, stronger effect = lower value", "value": 0.988}, {"measurement": "normalized growth", "setting": "[1]", "value": 0.999}, {"measurement": "normalized growth", "setting": "locus YDL108W, strain KIN28, stronger effect = lower value", "value": 0.982}, {"measurement": "normalized growth", "setting": "locus YDL132W, strain cdc53, stronger effect = lower value", "value": 0.986}, {"measurement": "normalized growth", "setting": "locus YDL214C, strain PRR2, stronger effect = lower value", "value": 0.948}, {"measurement": "normalized growth", "setting": "locus YDR052C, strain DBF4, stronger effect = lower value", "value": 0.997}, {"measurement": "normalized growth", "setting": "locus YDR054C, strain cdc34, stronger effect = lower value", "value": 0.988}, {"measurement": "normalized growth", "setting": "locus YDR226W, strain ADK1, stronger effect = lower value", "value": 0.981}, {"measurement": "normalized growth", "setting": "locus YDR477W, strain SNF1, stronger effect = lower value", "value": 0.818}, {"measurement": "normalized growth", "setting": "locus YER123W, strain YCK3, stronger effect = lower value", "value": 0.656}, {"measurement": "normalized growth", "setting": "locus YER133W, strain GLC7, stronger effect = lower value", "value": 0.779}, {"measurement": "normalized growth", "setting": "locus YFL009W, strain cdc4, stronger effect = lower value", "value": 0.99}, {"measurement": "normalized growth", "setting": "locus YFL029C, strain CAK1, stronger effect = lower value", "value": 0.989}, {"measurement": "normalized growth", "setting": "locus YFR003C, strain YPI1, stronger effect = lower value", "value": 0.984}, {"measurement": "normalized growth", "setting": "locus YFR019W, strain FAB1, stronger effect = lower value", "value": 0.874}, {"measurement": "normalized growth", "setting": "locus YFR028C, strain CDC14, stronger effect = lower value", "value": 0.996}, {"measurement": "normalized growth", "setting": "locus YGR040W, strain KSS1, stronger effect = lower value", "value": 0.838}, {"measurement": "normalized growth", "setting": "locus YGR052W, strain FMP48, stronger effect = lower value", "value": 0.641}, {"measurement": "normalized growth", "setting": "locus YGR092W, strain DBF2, stronger effect = lower value", "value": 0.586}, {"measurement": "normalized growth", "setting": "[2]", "value": "0.139 (active)"}, {"measurement": "normalized growth", "setting": "locus YHR079C, strain IRE1, stronger effect = lower value", "value": "0.139 (active)"}, {"measurement": "normalized growth", "setting": "locus YHR082C, strain KSP1, stronger effect = lower value", "value": 0.9}, {"measurement": "normalized growth", "setting": "locus YHR205W, strain SCH9, stronger effect = lower value", "value": 0.586}, {"measurement": "normalized growth", "setting": "locus YIL147C, strain SLN1, stronger effect = lower value", "value": 0.984}, {"measurement": "normalized growth", "setting": "locus YJL095W, strain BCK1, stronger effect = lower value", "value": "0.117 (active)"}, {"measurement": "normalized growth", "setting": "locus YJL128C, strain PBS2, stronger effect = lower value", "value": 1}, {"measurement": "normalized growth", "setting": "locus YJL157C, strain FAR1, stronger effect = lower value", "value": 0.909}, {"measurement": "normalized growth", "setting": "locus YJR016C, strain ILV3, stronger effect = lower value", "value": 0.984}, {"measurement": "normalized growth", "setting": "locus YJR066W, strain TOR1 (second series), stronger effect = lower value", "value": "0.451 (active)"}, {"measurement": "normalized growth", "setting": "locus YJR066W, strain TOR1, stronger effect = lower value", "value": 0.583}, {"measurement": "normalized growth", "setting": "locus YKL048C, strain ELM1, stronger effect = lower value", "value": 0.995}, {"measurement": "normalized growth", "setting": "locus YKL067W, strain YNK1, stronger effect = lower value", "value": 0.944}, {"measurement": "normalized growth", "setting": "locus YKL101W, strain HSL1, stronger effect = lower value", "value": 0.961}, {"measurement": "normalized growth", "setting": "locus YKL193C, strain SDS22, stronger effect = lower value", "value": 0.979}, {"measurement": "normalized growth", "setting": "locus YKL203C, strain TOR2, stronger effect = lower value", "value": "0.66 (active)"}, {"measurement": "normalized growth", "setting": "locus YLR113W, strain HOG1, stronger effect = lower value", "value": "0.415 (active)"}, {"measurement": "normalized growth", "setting": "locus YLR133W, strain CKI1, stronger effect = lower value", "value": 0.905}, {"measurement": "normalized growth", "setting": "locus YLR403W, strain SFP1, stronger effect = lower value", "value": "0.553 (active)"}, {"measurement": "normalized growth", "setting": "locus YML070W, strain DAK1, stronger effect = lower value", "value": 0.692}, {"measurement": "normalized growth", "setting": "locus YMR001C, strain CDC5, stronger effect = lower value", "value": 0.982}, {"measurement": "normalized growth", "setting": "locus YMR205C, strain PFK2 (second series), stronger effect = lower value", "value": 0.935}, {"measurement": "normalized growth", "setting": "locus YMR277W, strain FCP1, stronger effect = lower value", "value": 0.977}, {"measurement": "normalized growth", "setting": "locus YNL006W, strain LST8, stronger effect = lower value", "value": 0.992}, {"measurement": "normalized growth", "setting": "locus YNL020C, strain ARK1, stronger effect = lower value", "value": 0.915}, {"measurement": "normalized growth", "setting": "locus YNL161W, strain CBK1, stronger effect = lower value", "value": 0.992}, {"measurement": "normalized growth", "setting": "locus YNL183C, strain NPR1, stronger effect = lower value", "value": "0.571 (active)"}, {"measurement": "normalized growth", "setting": "locus YNL207W, strain RIO2, stronger effect = lower value", "value": 0.966}, {"measurement": "normalized growth", "setting": "locus YNL222W, strain SSU72, stronger effect = lower value", "value": 0.988}, {"measurement": "normalized growth", "setting": "locus YNL307C, strain MCK1 (second series), stronger effect = lower value", "value": 0.69}, {"measurement": "normalized growth", "setting": "locus YOL078W, strain AVO1, stronger effect = lower value", "value": 0.98}, {"measurement": "normalized growth", "setting": "locus YOL136C, strain PFK27, stronger effect = lower value", "value": 0.867}, {"measurement": "normalized growth", "setting": "locus YOR061W, strain CKA2, stronger effect = lower value", "value": 0.886}, {"measurement": "normalized growth", "setting": "locus YOR119C, strain RIO1, stronger effect = lower value", "value": "0.578 (active)"}, {"measurement": "normalized growth", "setting": "locus YOR231W, strain MKK1, stronger effect = lower value", "value": 0.689}, {"measurement": "normalized growth", "setting": "locus YOR329C, strain SCD5, stronger effect = lower value", "value": 0.991}, {"measurement": "normalized growth", "setting": "locus YPL031C, strain PHO85, stronger effect = lower value", "value": 0.795}, {"measurement": "normalized growth", "setting": "locus YPL153C, strain RAD53, stronger effect = lower value", "value": "0.533 (active)"}, {"measurement": "normalized growth", "setting": "locus YPL204W, strain HRR25, stronger effect = lower value", "value": "0.63 (active)"}, {"measurement": "normalized growth", "setting": "locus YPL209C, strain IPL1, stronger effect = lower value", "value": 0.991}, {"measurement": "normalized growth", "setting": "locus YPL256C, strain CLN2, stronger effect = lower value", "value": "0.697 (active)"}, {"measurement": "normalized growth", "setting": "locus YPR025C, strain CCL1, stronger effect = lower value", "value": 0.993}, {"measurement": "normalized growth", "setting": "locus YPR106W, strain ISR1, stronger effect = lower value", "value": 1}, {"measurement": "normalized growth", "setting": "locus YPR111W, strain DBF20, stronger effect = lower value", "value": 1.01}, {"measurement": "normalized growth", "setting": "strain NNK1, stronger effect = lower value", "value": 0.996}, {"measurement": "normalized growth", "setting": "strain TSCII, stronger effect = lower value", "value": 0.991}]}]}
